Data on two molecules can be found in ChEMBL document CHEMBL1961873, “Compounds: GSK PKIS; Assays: Nanosyn kinase panel” (2012).

Molecules are shown by their SMILES.

In assay [1] the target is T1, Mitogen-activated protein kinase 12 (Homo sapiens) (UniProt P53778).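 Note: values are averaged p38gamma kinase inhibition readings, compounds tested at 1 µM.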
T1 sequence (whole entry): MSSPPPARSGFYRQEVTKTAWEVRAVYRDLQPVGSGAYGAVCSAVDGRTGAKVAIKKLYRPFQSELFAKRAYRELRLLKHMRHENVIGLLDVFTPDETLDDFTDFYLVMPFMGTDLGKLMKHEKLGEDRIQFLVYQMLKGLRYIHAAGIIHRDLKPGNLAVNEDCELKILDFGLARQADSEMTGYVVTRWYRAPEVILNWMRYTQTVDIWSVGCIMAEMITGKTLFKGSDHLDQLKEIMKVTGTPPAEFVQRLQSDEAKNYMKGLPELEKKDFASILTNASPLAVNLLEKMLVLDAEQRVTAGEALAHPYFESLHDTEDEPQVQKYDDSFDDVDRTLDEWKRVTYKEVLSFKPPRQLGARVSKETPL
The note with it: at 1 µM.

Assay [2] deals with SRSF protein kinase 1 (Homo sapiens) (UniProt Q96SB4). The following applies: at 0.1 µM.
Chain of SRSF protein kinase 1 (Homo sapiens) (Q96SB4 whole entry): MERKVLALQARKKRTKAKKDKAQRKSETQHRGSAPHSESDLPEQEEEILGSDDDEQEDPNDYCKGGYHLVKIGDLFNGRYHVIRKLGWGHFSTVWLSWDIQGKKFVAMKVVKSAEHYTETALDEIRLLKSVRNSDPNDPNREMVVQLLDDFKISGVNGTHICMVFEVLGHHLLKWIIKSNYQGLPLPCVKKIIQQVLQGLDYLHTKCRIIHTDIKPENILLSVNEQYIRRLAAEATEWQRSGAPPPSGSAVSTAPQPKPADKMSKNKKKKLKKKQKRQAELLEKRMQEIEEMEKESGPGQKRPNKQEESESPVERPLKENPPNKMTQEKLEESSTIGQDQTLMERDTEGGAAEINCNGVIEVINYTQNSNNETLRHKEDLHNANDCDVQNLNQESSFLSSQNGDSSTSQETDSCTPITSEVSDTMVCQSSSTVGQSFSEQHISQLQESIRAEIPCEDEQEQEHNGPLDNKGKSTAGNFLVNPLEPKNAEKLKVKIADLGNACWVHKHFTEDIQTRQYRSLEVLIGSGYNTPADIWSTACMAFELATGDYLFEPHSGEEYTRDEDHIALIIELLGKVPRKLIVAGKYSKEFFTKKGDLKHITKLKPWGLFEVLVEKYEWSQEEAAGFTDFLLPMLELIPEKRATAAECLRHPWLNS
Assay [3] shares this target. The following applies: at 1 µM.
Assay [4] deals with Phosphatidylinositol 4,5-bisphosphate 3-kinase catalytic subunit alpha isoform (Homo sapiens) (UniProt P42336). The note with it: at 0.1 µM.
Chain of Phosphatidylinositol 4,5-bisphosphate 3-kinase catalytic subunit alpha isoform (Homo sapiens) (P42336 whole entry, canonical isoform): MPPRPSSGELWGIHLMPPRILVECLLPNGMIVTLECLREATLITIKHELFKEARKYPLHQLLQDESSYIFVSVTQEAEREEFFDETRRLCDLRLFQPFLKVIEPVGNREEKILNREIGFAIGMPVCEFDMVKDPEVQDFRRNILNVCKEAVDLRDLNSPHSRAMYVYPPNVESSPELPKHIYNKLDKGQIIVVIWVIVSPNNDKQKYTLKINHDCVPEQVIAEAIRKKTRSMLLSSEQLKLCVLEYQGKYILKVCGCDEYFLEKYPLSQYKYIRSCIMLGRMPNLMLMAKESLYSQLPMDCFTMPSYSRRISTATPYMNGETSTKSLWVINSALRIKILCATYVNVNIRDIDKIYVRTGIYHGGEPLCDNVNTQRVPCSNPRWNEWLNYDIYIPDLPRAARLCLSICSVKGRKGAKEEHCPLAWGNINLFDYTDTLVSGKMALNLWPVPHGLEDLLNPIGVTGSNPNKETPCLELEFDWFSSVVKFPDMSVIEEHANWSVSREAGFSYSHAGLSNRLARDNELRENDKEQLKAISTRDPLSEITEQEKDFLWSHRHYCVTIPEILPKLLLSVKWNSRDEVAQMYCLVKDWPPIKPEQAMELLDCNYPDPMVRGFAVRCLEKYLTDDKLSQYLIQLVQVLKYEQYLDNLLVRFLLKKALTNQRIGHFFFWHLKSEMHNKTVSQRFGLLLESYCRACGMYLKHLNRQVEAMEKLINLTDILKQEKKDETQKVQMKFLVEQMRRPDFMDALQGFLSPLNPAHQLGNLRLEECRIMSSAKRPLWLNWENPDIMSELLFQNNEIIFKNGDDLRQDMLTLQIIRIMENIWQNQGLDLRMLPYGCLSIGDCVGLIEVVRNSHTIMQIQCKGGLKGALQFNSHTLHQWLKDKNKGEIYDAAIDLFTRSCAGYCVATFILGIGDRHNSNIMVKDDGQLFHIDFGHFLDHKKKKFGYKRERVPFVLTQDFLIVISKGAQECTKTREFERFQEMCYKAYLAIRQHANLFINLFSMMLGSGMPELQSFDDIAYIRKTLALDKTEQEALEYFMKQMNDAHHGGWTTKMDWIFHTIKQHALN
The target is the same in assay [5]. The following applies: at 1 µM.
The target of assay [6] is T2, Phosphatidylinositol 4,5-bisphosphate 3-kinase catalytic subunit delta isoform (Homo sapiens) (UniProt O00329).
T2 sequence (whole entry): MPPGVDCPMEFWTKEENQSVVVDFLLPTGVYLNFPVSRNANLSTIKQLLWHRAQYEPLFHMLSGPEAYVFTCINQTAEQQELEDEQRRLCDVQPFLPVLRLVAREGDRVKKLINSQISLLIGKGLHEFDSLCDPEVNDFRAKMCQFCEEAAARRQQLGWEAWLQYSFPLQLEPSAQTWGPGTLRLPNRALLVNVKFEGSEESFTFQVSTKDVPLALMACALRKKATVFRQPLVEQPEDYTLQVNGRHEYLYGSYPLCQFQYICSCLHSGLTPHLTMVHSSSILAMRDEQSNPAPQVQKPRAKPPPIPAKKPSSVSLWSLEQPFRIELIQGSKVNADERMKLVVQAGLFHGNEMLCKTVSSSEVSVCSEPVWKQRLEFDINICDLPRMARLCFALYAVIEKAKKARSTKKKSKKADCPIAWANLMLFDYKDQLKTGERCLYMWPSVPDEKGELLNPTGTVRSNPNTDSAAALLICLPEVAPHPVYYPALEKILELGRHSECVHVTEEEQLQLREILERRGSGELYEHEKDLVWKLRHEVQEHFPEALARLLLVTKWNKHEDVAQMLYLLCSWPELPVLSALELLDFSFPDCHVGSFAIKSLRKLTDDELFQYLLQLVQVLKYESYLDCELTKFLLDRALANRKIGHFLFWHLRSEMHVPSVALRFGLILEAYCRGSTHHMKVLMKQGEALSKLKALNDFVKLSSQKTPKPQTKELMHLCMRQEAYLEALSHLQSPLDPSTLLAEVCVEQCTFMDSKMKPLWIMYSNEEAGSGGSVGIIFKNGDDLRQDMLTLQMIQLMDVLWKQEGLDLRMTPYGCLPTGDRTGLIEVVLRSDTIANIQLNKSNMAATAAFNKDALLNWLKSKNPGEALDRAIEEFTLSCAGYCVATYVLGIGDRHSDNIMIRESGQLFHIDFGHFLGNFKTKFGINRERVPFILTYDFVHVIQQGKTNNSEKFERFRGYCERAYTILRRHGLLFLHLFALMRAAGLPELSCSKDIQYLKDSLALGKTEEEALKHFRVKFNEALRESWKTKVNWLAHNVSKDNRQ
The following applies: at 0.1 µM.

The target in assay [7] is T2, Phosphatidylinositol 4,5-bisphosphate 3-kinase catalytic subunit delta isoform (Homo sapiens). The note with it: at 1 µM.
Assay [8] addresses Phosphatidylinositol 4-kinase beta (Homo sapiens) (UniProt Q9UBF8). The following applies: at 1 µM.
For assay [9], the target named is Sphingosine kinase 1 (Homo sapiens) (UniProt Q9NYA1). The following applies: at 0.1 µM.
Chain of Sphingosine kinase 1 (Homo sapiens) (Q9NYA1 whole entry): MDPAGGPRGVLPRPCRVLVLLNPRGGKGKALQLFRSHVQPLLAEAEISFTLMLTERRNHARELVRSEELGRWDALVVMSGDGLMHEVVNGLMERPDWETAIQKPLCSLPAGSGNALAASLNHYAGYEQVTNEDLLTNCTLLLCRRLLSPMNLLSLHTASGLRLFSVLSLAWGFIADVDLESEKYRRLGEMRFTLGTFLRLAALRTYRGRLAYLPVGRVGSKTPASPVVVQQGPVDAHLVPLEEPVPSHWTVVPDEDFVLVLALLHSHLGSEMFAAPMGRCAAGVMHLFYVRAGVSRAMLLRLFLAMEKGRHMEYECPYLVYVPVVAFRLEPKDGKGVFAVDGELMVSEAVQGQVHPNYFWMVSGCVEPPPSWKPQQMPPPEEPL
Assay [10] shares this target. The note with it: at 1 µM.
Assay [11] addresses T3, Sphingosine kinase 2 (Homo sapiens) (UniProt Q9NRA0).
T3 sequence (whole entry): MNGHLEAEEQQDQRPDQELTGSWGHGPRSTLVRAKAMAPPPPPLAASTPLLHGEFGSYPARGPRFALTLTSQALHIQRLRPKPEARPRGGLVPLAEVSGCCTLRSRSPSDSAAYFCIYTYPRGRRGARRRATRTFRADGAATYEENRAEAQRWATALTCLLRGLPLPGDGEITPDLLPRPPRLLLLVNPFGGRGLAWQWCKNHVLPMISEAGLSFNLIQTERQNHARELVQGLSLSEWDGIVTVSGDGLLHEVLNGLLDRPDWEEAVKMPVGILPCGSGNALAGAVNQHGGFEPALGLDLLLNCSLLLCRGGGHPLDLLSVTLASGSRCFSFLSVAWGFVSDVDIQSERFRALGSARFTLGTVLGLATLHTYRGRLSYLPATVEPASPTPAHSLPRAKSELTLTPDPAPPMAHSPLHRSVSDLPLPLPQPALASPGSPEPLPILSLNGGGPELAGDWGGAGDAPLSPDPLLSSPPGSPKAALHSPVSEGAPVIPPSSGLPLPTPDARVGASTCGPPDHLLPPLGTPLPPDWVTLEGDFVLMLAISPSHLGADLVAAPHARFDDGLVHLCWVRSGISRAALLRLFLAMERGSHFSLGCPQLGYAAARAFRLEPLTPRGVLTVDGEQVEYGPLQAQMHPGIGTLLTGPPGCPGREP
The note with it: at 0.1 µM.

The target in assay [12] is T3, Sphingosine kinase 2 (Homo sapiens). The following applies: at 1 µM.
Assay [13] concerns the target Casein kinase II subunit alpha (Homo sapiens) (UniProt P68400). The note with it: at 0.1 µM.
The target is the same in assay [14]. The following applies: at 1 µM.
The target of assay [15] is T4, Inhibitor of nuclear factor kappa-B kinase subunit alpha (Homo sapiens) (UniProt O15111).
T4 sequence (whole entry): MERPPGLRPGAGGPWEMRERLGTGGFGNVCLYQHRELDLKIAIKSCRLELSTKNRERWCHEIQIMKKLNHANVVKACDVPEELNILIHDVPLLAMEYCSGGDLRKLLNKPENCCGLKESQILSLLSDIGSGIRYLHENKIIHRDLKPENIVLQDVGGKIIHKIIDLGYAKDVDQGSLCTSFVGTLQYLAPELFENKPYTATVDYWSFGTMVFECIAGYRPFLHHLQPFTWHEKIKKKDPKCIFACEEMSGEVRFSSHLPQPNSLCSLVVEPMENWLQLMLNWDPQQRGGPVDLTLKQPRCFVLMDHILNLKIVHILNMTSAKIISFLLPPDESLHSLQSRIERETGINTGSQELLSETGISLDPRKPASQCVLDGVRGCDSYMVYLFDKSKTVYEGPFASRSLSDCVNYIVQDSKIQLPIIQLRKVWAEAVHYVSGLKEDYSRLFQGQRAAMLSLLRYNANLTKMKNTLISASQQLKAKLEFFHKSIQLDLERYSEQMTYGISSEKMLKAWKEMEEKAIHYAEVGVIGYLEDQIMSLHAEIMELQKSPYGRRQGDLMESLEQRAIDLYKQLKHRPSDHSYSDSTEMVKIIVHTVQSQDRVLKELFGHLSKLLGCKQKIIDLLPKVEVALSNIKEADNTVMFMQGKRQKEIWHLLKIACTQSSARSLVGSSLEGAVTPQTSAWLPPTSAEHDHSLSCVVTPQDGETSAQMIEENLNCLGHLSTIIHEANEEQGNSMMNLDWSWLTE
The note with it: at 0.1 µM.

Assay [16] concerns the target T4, Inhibitor of nuclear factor kappa-B kinase subunit alpha (Homo sapiens). The note with it: at 1 µM.
The target of assay [17] is T5, Inhibitor of nuclear factor kappa-B kinase subunit beta (Homo sapiens) (UniProt O14920).
T5 sequence (whole entry): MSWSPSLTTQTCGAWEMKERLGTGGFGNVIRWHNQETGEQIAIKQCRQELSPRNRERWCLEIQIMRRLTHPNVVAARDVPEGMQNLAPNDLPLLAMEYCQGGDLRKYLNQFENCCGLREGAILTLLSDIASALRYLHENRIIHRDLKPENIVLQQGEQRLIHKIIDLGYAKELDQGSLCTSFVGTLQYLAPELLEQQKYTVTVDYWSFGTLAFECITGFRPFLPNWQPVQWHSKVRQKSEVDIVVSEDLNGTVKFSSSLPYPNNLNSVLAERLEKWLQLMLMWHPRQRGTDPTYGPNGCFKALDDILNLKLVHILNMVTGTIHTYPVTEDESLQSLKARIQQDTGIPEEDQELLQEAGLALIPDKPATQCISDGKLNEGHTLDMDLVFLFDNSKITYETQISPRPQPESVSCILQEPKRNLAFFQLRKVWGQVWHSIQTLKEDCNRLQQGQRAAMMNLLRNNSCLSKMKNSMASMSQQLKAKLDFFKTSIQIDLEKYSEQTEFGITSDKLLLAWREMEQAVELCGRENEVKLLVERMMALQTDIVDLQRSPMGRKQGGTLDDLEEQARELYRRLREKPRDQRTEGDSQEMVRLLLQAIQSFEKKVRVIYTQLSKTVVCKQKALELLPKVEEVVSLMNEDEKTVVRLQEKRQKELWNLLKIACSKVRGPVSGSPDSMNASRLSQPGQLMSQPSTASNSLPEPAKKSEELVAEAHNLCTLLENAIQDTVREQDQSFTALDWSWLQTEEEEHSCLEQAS
The note with it: at 0.1 µM.

Assay [18] addresses T5, Inhibitor of nuclear factor kappa-B kinase subunit beta (Homo sapiens). The note with it: at 1 µM.
In assay [19] the target is T6, Inhibitor of nuclear factor kappa-B kinase subunit epsilon (Homo sapiens) (UniProt Q14164).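 Note: mean inhibition of IKKε reported, from the GSK PKIS dataset.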
T6 sequence (whole entry): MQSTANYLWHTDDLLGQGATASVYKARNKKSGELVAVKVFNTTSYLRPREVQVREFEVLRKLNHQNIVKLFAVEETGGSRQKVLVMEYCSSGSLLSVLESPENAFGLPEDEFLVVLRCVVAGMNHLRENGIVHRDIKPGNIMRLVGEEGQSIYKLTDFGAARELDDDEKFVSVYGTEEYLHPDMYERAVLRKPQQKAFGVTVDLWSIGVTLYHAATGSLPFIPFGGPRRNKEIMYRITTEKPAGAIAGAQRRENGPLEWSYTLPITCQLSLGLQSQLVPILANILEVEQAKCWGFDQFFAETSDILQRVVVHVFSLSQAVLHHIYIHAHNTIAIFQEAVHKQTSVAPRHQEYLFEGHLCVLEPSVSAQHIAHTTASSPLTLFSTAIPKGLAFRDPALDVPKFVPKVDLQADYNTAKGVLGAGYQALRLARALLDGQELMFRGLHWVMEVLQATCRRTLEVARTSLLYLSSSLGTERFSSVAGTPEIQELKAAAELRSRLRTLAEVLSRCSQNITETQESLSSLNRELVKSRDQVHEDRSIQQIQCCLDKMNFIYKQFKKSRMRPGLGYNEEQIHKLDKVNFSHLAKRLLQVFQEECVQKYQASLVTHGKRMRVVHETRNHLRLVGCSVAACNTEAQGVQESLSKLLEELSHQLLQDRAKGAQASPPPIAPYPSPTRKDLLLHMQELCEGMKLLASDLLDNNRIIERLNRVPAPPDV
The following applies: at 0.1 µM.

Assay [20] has as its target Phosphatidylinositol 4-kinase beta (Homo sapiens) (UniProt Q9UBF8). The note with it: at 0.1 µM.

Chain of Phosphatidylinositol 4-kinase beta (Homo sapiens) (Q9UBF8 2-816 limits assumed): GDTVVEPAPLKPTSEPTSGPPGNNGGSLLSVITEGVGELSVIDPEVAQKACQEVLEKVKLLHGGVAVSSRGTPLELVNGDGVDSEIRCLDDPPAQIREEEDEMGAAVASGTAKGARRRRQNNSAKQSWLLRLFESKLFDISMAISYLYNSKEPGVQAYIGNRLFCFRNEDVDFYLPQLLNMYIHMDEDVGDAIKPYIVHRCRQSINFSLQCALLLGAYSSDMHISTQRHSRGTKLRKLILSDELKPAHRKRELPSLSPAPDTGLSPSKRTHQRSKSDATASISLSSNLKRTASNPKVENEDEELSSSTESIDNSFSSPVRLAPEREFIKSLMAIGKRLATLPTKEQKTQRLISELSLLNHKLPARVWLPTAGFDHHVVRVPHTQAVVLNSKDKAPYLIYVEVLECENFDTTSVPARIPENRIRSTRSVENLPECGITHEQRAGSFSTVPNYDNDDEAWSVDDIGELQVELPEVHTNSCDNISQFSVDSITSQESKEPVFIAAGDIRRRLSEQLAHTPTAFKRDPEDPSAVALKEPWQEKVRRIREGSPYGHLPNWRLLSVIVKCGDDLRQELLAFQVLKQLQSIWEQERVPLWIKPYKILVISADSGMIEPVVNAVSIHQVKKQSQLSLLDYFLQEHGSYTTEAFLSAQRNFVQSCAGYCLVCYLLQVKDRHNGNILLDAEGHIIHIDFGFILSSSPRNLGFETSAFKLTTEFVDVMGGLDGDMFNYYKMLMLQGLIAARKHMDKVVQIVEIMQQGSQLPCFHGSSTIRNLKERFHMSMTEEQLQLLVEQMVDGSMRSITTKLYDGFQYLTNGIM
Chain of Casein kinase II subunit alpha (Homo sapiens) (P68400 whole entry, looked up): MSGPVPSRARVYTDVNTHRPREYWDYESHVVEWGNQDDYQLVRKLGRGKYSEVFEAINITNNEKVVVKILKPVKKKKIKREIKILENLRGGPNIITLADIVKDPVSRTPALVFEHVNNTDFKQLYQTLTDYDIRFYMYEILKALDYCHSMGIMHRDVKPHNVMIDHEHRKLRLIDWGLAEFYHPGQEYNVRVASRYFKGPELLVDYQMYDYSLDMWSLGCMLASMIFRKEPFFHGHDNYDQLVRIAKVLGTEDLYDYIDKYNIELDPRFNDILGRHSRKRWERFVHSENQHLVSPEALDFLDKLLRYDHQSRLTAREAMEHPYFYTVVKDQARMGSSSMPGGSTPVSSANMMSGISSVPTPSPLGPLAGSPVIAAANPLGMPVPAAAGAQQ

Turning to `NCc1ccc(-n2c(-c3nonc3N)nc3cnccc32)cc1`, the inhibition in assay [1] is 3.74%; in assay [2] it was -2.56%; in assay [3], -1.45%; in [4], 4.81%; in assay [5], 4.8%; in [6], 3.69%. For the same molecule, the inhibition in assay [7] is 6.07%; in [8] it was 5.38%; in assay [9], 1.89%; in assay [10], -0.9%; in assay [11], 0.05%; in [12] it was -0.74%. Moreover, the inhibition in assay [13] was determined as 9.32%; in [14], 9.93%; in [15], 7.27%; in [16], 7.43%; in [17] it was 8.87%; in [18], 7.17%. Also, the inhibition in assay [19] was 5.51%.

Regarding `NS(=O)(=O)c1ccc(N/N=C2\C(=O)Nc3ccc(-c4cnco4)cc32)cc1`, the inhibition in [1] is 5.43%; in assay [2] it was -1.9%; in [3], -0.75%; in assay [4], 1.34%; in assay [5], -0.11%; in assay [6], 0.72%. Besides, the inhibition in assay [7] was -0.54%; in assay [20], 1.44%; in assay [8] it was 2.18%; in [9], -0.25%; in [10], 1.01%; in [11], 1.12%. Moreover, the inhibition was -1.25% in assay [12]; 5.69% in [13]; 15.2% in [14]; 1.42% in assay [15]; 35.1% in assay [16]; 2.62% in [17]. In addition, the inhibition in assay [18] is 10.4%; in [19], 5.68%.
